Laboratory results published in PubChem BioAssay.
The source made the active and inactive calls.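 Rule for the calls: active = inhibition above the hit cutoff set in the earlier primary screen (cut at about 27% in these data); inactive = the rest.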

These molecules were tested against Protein phosphatase methylesterase 1 (Homo sapiens) (UniProt Q9Y570) (assay: human PME-1 methylesterase inhibition confirmation – biochemical, fluorescence polarization, FP-Rh probe, triplicate (AID 2171;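 note: 0% = enzyme with DMSO and 100% = wells lacking PME-1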)). Details: recombinant PME-1, FP-Rh probe fluorescence polarization; at 5.9 µM; hits give high values.
Sequence of Protein phosphatase methylesterase 1 (Homo sapiens) (Q9Y570 whole entry, looked up): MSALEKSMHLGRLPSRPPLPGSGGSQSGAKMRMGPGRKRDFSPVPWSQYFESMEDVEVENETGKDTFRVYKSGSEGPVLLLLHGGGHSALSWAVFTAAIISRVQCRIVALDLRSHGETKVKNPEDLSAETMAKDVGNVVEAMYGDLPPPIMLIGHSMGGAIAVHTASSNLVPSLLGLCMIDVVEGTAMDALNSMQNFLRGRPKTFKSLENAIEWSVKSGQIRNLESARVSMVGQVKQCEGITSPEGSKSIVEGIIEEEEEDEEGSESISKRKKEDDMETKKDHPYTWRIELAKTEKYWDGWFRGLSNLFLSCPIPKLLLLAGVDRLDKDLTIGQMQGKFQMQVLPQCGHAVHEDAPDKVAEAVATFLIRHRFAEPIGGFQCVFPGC

Question: COc1ccc(Nc2cnn(-c3nc4ccccc4s3)c(=O)c2Cl)cc1 was tested. Which inhibition did it give?
Answer: 37.3% (active)

Question: For N[C@H](CSCc1ccccc1)C(=O)Nc1ccc([N+](=O)[O-])cc1, which inhibition is on record?
Answer: -1.96% (inactive)

Question: Which inhibition does the source give for COc1ccc(-c2csc(NC(=O)Nc3ccccc3)n2)cc1 here?
Answer: 25.6% (inactive)

Question: For O=Nc1c(O)c2ccccc2c2ccccc12, which inhibition is on record?
Answer: 65.8% (active)

Question: How did the inhibition turn out when On1onc2c3cc(-c4ccccc4)nc3ccc21 was run?
Answer: 49.3% (active)

Question: Cc1cc(O)ccc1N=Cc1c(C(F)(F)F)[nH][nH]c1=O was tested. Which inhibition did it give?
Answer: 12.2% (inactive)

Question: How did the inhibition turn out when COc1ccc(S(=O)(=O)N2CCCCCC2)cc1NC(=O)Cc1cc(OC)c(OC)c(OC)c1 was run?
Answer: 64% (active)

Question: Cn1c(=O)c2c(nc(CN3CCN(C(c4ccccc4)c4ccccc4)CC3)n2CCCO)n(C)c1=O was tested. Which inhibition did it give?
Answer: 23.8% (inactive)

Question: For Nc1c(C(=O)Nc2ccc(F)cc2)sc2nc(-c3ccco3)ccc12, which inhibition is on record?
Answer: 49.6% (active)

Question: Which inhibition does the source give for Cc1c(Cl)cccc1Nc1nc(N)nc(CSc2nc3ccccc3s2)n1 here?
Answer: 25.1% (inactive)

Question: With COc1ccc(C)cc1NC(=O)NNC(=O)c1cc2ccccc2cc1O as the molecule, how does the inhibition read?
Answer: 16.4% (inactive)

Question: For O=C1CN(C(=O)c2ccccc2F)C(c2ccccc2)c2cc(F)ccc2N1 (stereo not given), which inhibition is on record?
Answer: 16.4% (inactive)

Question: Cc1ccc(C)c(-n2c3nc(=O)[nH]c(=O)c-3cc3cc([N+](=O)[O-])ccc32)c1 was tested. Which inhibition did it give?
Answer: 24.5% (inactive)

Question: COc1ccc(/C=C/c2c(-c3ccc(OC)cc3)oc3cccnc23)cc1 was tested. Which inhibition did it give?
Answer: 24.5% (inactive)

Question: Which inhibition does the source give for O=C1C=C(N2CCCCC2)c2ccccc2C1=O here?
Answer: 43% (active)

Question: With CC(=O)NC(c1cccs1)c1cc([N+](=O)[O-])c2cccnc2c1O (stereo not given) as the molecule, how does the inhibition read?
Answer: 12% (inactive)

Question: How did the inhibition turn out when Cc1ccc(-c2c(C(=O)N/N=C/c3c[nH]c4ccccc34)nnn2-c2nonc2N)cc1 was run?
Answer: 21.9% (inactive)

Question: How did the inhibition turn out when COc1ccc2[nH]c(=O)c(-c3noc(-c4ccccc4)n3)cc2c1 was run?
Answer: 28.2% (active)

Question: How did the inhibition turn out when Nc1ccc(N2CCCCC2)c2nonc12 was run?
Answer: 11.3% (inactive)

Question: Which inhibition does the source give for Cc1nn(-c2ccc(Br)cc2)c(=O)c2ccccc12 here?
Answer: 4.4% (inactive)

Question: How did the inhibition turn out when Cc1ccc(S(=O)(=O)Oc2cccc(/C=N/Nc3ccc(C(=O)O)cc3)c2)cc1 was run?
Answer: 94% (active)

Question: With CCC1Sc2ccc(S(=O)(=O)CCC(=O)Nc3ccc(OC(F)(F)F)cc3)cc2NC1=O (stereo not given) as the molecule, how does the inhibition read?
Answer: 17.3% (inactive)

Question: Which inhibition does the source give for O=c1[nH]n2c(=O)c3c([nH]c2c1N=Nc1cccc(C(F)(F)F)c1)CCCC3 here?
Answer: 60.6% (active)

Question: Which inhibition does the source give for O=C(CNc1ccc(F)cc1)N/N=C/c1c(O)ccc2ccccc12 here?
Answer: 16.3% (inactive)

Question: How did the inhibition turn out when CC1=NN(c2ccc(C)c(C)c2)C(=O)C1C(c1cccc(O)c1)C1C(=O)N(c2ccc(C)c(C)c2)N=C1C (stereo not given) was run?
Answer: 15.3% (inactive)

Question: Which inhibition does the source give for O=C(Nc1ccc(-c2csc(Nc3ccc(Cl)cc3)n2)cc1)c1cccc(C(F)(F)F)c1 here?
Answer: -1.3% (inactive)

Question: How did the inhibition turn out when CNS(=O)(=O)c1cc(C(=O)OCC(=O)NC2CCCc3ccccc32)ccc1Cl (stereo not given) was run?
Answer: 24.4% (inactive)

Question: Which inhibition does the source give for COc1cccc(CNC(=O)CCCc2cn(C)c3ccccc23)c1 here?
Answer: 6.78% (inactive)

Question: With Cc1cccc2cc(/C=N/Nc3ccc(C(=O)O)cc3)c(Cl)nc12 as the molecule, how does the inhibition read?
Answer: 43.7% (active)

Question: How did the inhibition turn out when CC(C)Oc1ccc(CCC(=O)N/N=C/c2ccc3c(c2)OCO3)cc1 was run?
Answer: 4.01% (inactive)

Question: For Cc1cc(SCC(=O)N/N=C/c2ccc(O)c(O)c2O)c(C)cc1Br, which inhibition is on record?
Answer: -9.75% (inactive)

Question: With Cc1ccc(S(=O)(=O)N2CCOCC2)cc1NC(=O)COC(=O)c1ccccc1OCc1c(C)noc1C as the molecule, how does the inhibition read?
Answer: 16.8% (inactive)

Question: COC(=O)/C(=C(O)\C=C\c1ccccc1[N+](=O)[O-])c1nc2ccccc2[nH]1 was tested. Which inhibition did it give?
Answer: 21.9% (inactive)

Question: Cc1ccc2cc(C#N)c(SCc3nnc(-c4ccccc4[N+](=O)[O-])o3)nc2c1 was tested. Which inhibition did it give?
Answer: 25.1% (inactive)

Question: Cn1c(O)c(/C=N/NC(=O)c2cc3ccccc3cc2O)c2ccccc21 was tested. Which inhibition did it give?
Answer: 58.7% (active)

Question: Which inhibition does the source give for COc1cc(N=Nc2cccc(S(N)(=O)=O)c2)c2ccccc2c1N here?
Answer: 33.1% (active)

Question: Which inhibition does the source give for Cc1cc2nc3ccc(N(C)C)cc3nc2cc1N here?
Answer: 20% (inactive)

Question: How did the inhibition turn out when O=C1CC(N(O)c2ccccc2)C(=O)N1c1cc(Cl)cc(Cl)c1 (stereo not given) was run?
Answer: 5.35% (inactive)

Question: How did the inhibition turn out when O=c1cc(-c2ccccc2Cl)oc2c(NS(=O)(=O)c3cc(Cl)cc(Cl)c3O)ccc(O)c12 was run?
Answer: 47.1% (active)

Question: With Cc1ccc2[nH]c(C)c(/C=N/Nc3nc4ccccc4s3)c2c1 as the molecule, how does the inhibition read?
Answer: 41.1% (active)
